Consider 40 molecules from ChEMBL document CHEMBL1157539, “Thousands of chemical starting points for antimalarial lead identification” (Nature, 2010).

Structures are written as SMILES.

One assay concerns Plasmodium falciparum. The assay is described as follows: GSK_TCMDC: Inhibition of Plasmodium falciparum 3D7 in whole red blood cells, using parasite LDH activity as an index of growth. Test compounds present at 2uM. The class given is functional.
The Inhibition is the change of the read-out against control, counted positive when it falls. Read a high Inhibition as strong suppression. `O=C(Nc1cccc(CN2CCN(Cc3cccc(O)c3)CC2)c1)c1ccc(Cl)c(Cl)c1.O=C(O)C(F)(F)F` gave an Inhibition of 100%.
In turn, `O=C(Nc1cccc(N2CCC(NCc3cccnc3)CC2)c1)c1cccc(C(F)(F)F)c1` showed an Inhibition of 98%.
On the same count and under the same terms, as for `O=C(Nc1cccc(CN2CCCN(Cc3ccc(O)cc3)CC2)c1)c1ccc(Cl)c(Cl)c1.O=C(O)C(F)(F)F`, the figure is 100%.

A further assay deals with Plasmodium falciparum. The assay is described as follows: GSK_TCMDC: Inhibition of Plasmodium falciparum Dd2 in whole red blood cells, using parasite LDH activity as an index of growth. Test compounds present at 2uM. The class given is functional.
Turning to `CCc1nc(N)nc(N)c1-c1ccc(C(C)(C)C)cc1`, the Inhibition stood at 0%.
`CCCc1cc(NC2CCN(C)CC2)nc(Nc2cccc(OC)c2)n1` yielded an Inhibition of 28%.
On the same count and under the same terms, as for `CCNc1cc(C(=O)N[C@@H](Cc2ccccc2)[C@H](O)CNCCCc2ccc(OC)cc2)cc(N2CCCC2=O)c1.O=C(O)C(F)(F)F`, the figure is 96%.
`COCCNCc1cccc(-c2cc3nccc(Nc4ccc(Oc5ccccc5)cc4)c3cc2Cl)c1` registered an Inhibition of 99%.
`NCC1CCCN1Cc1cccc(-c2ccc(-c3nc4cc(C(F)(F)F)ccc4[nH]3)s2)c1.O=C(O)C(F)(F)F` (stereo not drawn): the Inhibition is 96%.
Still for that read-out and setting: as for `COc1ccc(CN(C)C(=O)CCNS(=O)(=O)c2ccc3c(c2)OCCCO3)cc1F`, the figure is 94%; as for `CC(O)C1CCCCN1C(=O)c1cccc(-c2ccc(-c3nc4cc(C(F)(F)F)ccc4[nH]3)cc2)c1` (stereo not drawn), 100%.
Molecule `Cc1cccc2nc(-c3cccc(-c4ccc(NC(=O)C(C)CN(C)C)cc4)c3)[nH]c12` (stereo not drawn) gave an Inhibition of 100%.
The same measure, in the same setting: as for `CCCCCCNC(=O)C1Cc2c([nH]c3cc(Cl)ccc23)C2(CCN(Cc3ccccc3)CC2)N1` (stereo not drawn), the figure is 56%; as for `CN1CCCC(CN2CCN(Cc3ccc(-c4ccc(-c5nc6ccccc6[nH]5)cc4)cc3)CC2)C1.O=C(O)C(F)(F)F` (stereo not drawn), 100%.
Still for that read-out and setting: in the case of `CCCNS(=O)(=O)c1ccc(NC(=O)C(C)Oc2ccc([N+](=O)[O-])cc2)cc1` (stereo not drawn) it was 37%; in that of `CCCCCN(C(=O)Nc1cc(C(F)(F)F)cc(C(F)(F)F)c1)C(C)c1nc2ccccc2c(=O)n1CC` (stereo not drawn), 100%; in that of `Cn1cncc1C(=O)Nc1cccc(-c2ccc(-c3nc4cc(F)ccc4[nH]3)s2)c1`, 27%.
The same measure, in the same setting: in the case of `CCCCCCn1c(Sc2ccc(C#N)c([N+](=O)[O-])c2)nnc1-c1cc(OC)cc(OC)c1` it was 41%; in that of `Cc1nn(-c2ccc(Cl)cc2)c2[nH]c(CN3CCN(c4cccc(Cl)c4)CC3)cc(=O)c12`, 98%.
With `CC(=Nc1ccc(Cl)c(Cl)c1)N(C)C.Cl`, the Inhibition amounted to 0%.
The same measure, in the same setting: in the case of `Cc1cc(Nc2ccc(Cl)c(Cl)c2)n2nc(C)nc2n1` it was 97%.
Still for that read-out and setting: in the case of `OC(CNCc1ccccc1Oc1ccccc1)c1cccc(C(F)(F)F)c1` (stereo not drawn) it was 98%; in that of `CC(=O)NC(c1cccs1)c1cc(Cl)c2cccnc2c1O` (stereo not drawn), 93%.
As for `COc1ccc(CNCc2ccccc2)cc1-c1ccc(S(=O)(=O)NCCN2CCCC2)c(F)c1.O=C(O)C(F)(F)F`, the Inhibition was determined as 42%.
The same measure, in the same setting: in the case of `CN(C)CCNCc1ccc(-c2ccc3c(Nc4ccc(Oc5ccccc5)cc4)ccnc3c2)o1` it was 99%; in that of `COCCN1CCN(Cc2ccc(-c3cccc(-c4nc5ccccc5[nH]4)c3)cc2)CC1.O=C(O)C(F)(F)F`, 10%.
On to `Cc1ccc(NC(=O)c2ccc(CN3CCCN(Cc4cccc(O)c4)CC3)cc2)cc1F.O=C(O)C(F)(F)F`, for which the Inhibition was 31%.
The same measure, in the same setting: as for `CC(C)n1ncc2c3c(N)nc(N)nc3ccc21`, the figure is 6%; as for `Cl.O=C(Nc1cccc(C2=NCCCN2)c1)Nc1cccc(C2=NCCCN2)c1`, 70%; as for `COC(=O)C1(NC(=O)c2ccc(-n3nc(C)c(-c4ccccc4)c3N)cc2)CCCC1`, 81%.
In turn, `CC(C)CNCc1ccc(-c2cccc(CN(CCN(C)C)C(=O)NCCc3ccccc3)c2)cc1.O=C(O)C(F)(F)F` registered an Inhibition of 37%.
The same measure, in the same setting: as for `O=C(NCCN1CCCCC1)c1ccc(CNC(=O)c2ccc(O)c(-c3ccc(Cl)c(Cl)c3)c2)cc1`, the figure is 68%.
Same read-out and setting: as for `Fc1ccc2[nH]c(-c3cccc(-c4cccc(CNCCc5ccncc5)c4)c3)nc2c1.O=C(O)C(F)(F)F`, the figure is 88%; as for `CC(C)(C)c1cc(C(=O)N2CCN(c3ccc(C(F)(F)F)cn3)CC2)n(Cc2ccc(F)cc2)n1`, 26%.
`CC1(C(=O)Nc2ccc([N+](=O)[O-])cc2O)CC2c3ccccc3C1c1ccccc12` (stereo not drawn): the Inhibition is listed as 16%.
The same measure, in the same setting: as for `COc1ccc(CC(Cc2ccc(OC)cc2)NCC(O)c2cccc(Cl)c2)cc1` (stereo not drawn), the figure is 98%; as for `FC(F)(F)c1cccc(CCNc2nccc(NCc3ccc(Cl)cc3Cl)n2)c1`, 59%; as for `COc1ccc(-n2cc(CNCCCn3ccnc3)c(-c3cccc(F)c3)n2)cc1`, 17%.
`COc1cc2c(cc1OC)CN(CCc1ccc(NC(=O)c3cc4cc(OC(F)(F)F)ccc4[nH]3)cc1)CC2` came in with an Inhibition of 20%.
Regarding `CN(C)CCOc1ccc(-c2cc(-c3ccc(Cl)c(O)c3)c(-c3ccncc3)[nH]2)cc1.Cl`, the Inhibition is listed as 92%.
`COc1cc(NC(=O)/C=C/c2cccc3cc[nH]c23)ccc1OCCN(C(C)C)C(C)C.Cl` gave an Inhibition of 51%.
`O=C(Nc1cccc(CN2CCN(Cc3cccc(O)c3)CC2)c1)c1ccc(Cl)c(Cl)c1.O=C(O)C(F)(F)F` had an Inhibition of 35%.
Molecule `O=C(Nc1cccc(N2CCC(NCc3cccnc3)CC2)c1)c1cccc(C(F)(F)F)c1` showed an Inhibition of 2%.
The molecule `O=C(Nc1cccc(CN2CCCN(Cc3ccc(O)cc3)CC2)c1)c1ccc(Cl)c(Cl)c1.O=C(O)C(F)(F)F` registered an Inhibition of 81%.
